Survival data for 91 compounds are collected here from PubChem BioAssay AID463173 (ICCB-Longwood Screening Facility, Harvard Medical School, 2010).

Each structure is given as a SMILES string. Screen size: about 52,000 compounds; about 4,300 (8.3%) were called active. The list comes from a sample in which actives are over-represented; it also holds similar structures and randomly drawn compounds. Values without a mark were called inactive. Cut-off read from the data, not from the text of the source: active = survival mostly below about 52% (no sharp cut-off); inactive = mostly above about 56%.

In the test the test system is DeltatarO mutant. Put plainly: growth inhibition of S. aureus wild type versus tarO mutant, primary screen, teichoic acid synthesis inhibitors, RN4220, OD600 (AID 463173). To be noted: OD600, 18 h, stronger effect = lower value, screened at 18.75 µg/mL (by protocol).
`CCc1ccc(NC(=O)CSC2=Nc3ccccc3C3=NC(CC(=O)NCc4ccc5c(c4)OCO5)C(=O)N23)cc1` (stereo unspecified): the survival is 107%. Next, `Cc1ccc(Cn2c(C)c3cnn(CC(=O)N4CCN(c5ccc(F)cc5)CC4)c(=O)c3c2C)cc1`: 71%; `CC(C)c1ccc2oc(-c3ccc(NC(=O)c4cc5ccccc5o4)cc3)nc2c1`: 48%; `CC(C)Nc1nc2c(S(=O)(=O)c3cccc(Cl)c3)nnn2c2ccsc12`: 70%. Next, `CCOc1ccccc1Nc1nc(-c2cccc(Cl)c2)c2c(n1)-c1ccccc1OC2`: 61%; `CCOc1cc(Cl)c(S(=O)(=O)n2cc(C)nc2CC)cc1Cl`: 3% (active). The value for `C=C(C)CSc1nc2sc3c(c2c(=O)n1Cc1ccccc1)CC(C)(CC)OC3` (stereo unspecified) was 42% (active). As to `COc1ccc(OCc2ccc(-c3nc(C#N)c(N4CCC(C)CC4)o3)o2)cc1`, the survival is 54%. As to `CCOc1ccc(-c2nonc2NC(=O)c2oc3cc(C)ccc3c2C)cc1OCC`, the survival is 87%. The value for `COc1ccc(C(C(=O)NCc2ccccc2)N(C(=O)Cn2nnc3ccccc32)c2ccc(F)cc2)cc1` (stereo unspecified) was 49%.

Regarding `O=C(c1ccco1)N1CCN(c2ncnc3sc4c(c23)CCC4)CC1`, the survival is 36% (active).

With `CCc1cccc(NC(=O)Cn2c(=O)n(CCCCCC(=O)NCc3ccc(F)cc3)c(=O)c3sccc32)c1`, the survival is 63%. For `COc1ccc(-c2cc(C(=O)Nc3c(Cl)cccc3Cl)no2)cc1OC`, the survival was 58%. The value for `COc1ccc(OC)c(CCNC(=O)c2cc3c(=O)n(C)c4ccccc4c3n2C)c1` was 43% (active). Next, `CC(=O)c1cc2c(cc1N/C(=N/S(=O)(=O)c1ccc(C)cc1)c1ccccc1)OCO2`: 74%; `Cc1cc(C)cc(OCC(=O)NCC2(N3CCOCC3)CCCCC2)c1`: 91%. The value for `COc1cc(OC)c(NC(=O)COc2ccccc2-c2nnc(-c3ccccc3)o2)cc1Cl` was 95%; that for `CCOc1ccc(-n2c(SCC(=O)NCc3ccco3)nc3c([nH]c4ccccc43)c2=O)cc1` was 37% (active). With `Cc1scc(CN2CCN(c3ccc(F)cc3)CC2)c1C`, the survival was 64%.

With `O=C(Nc1ccc(F)cc1)c1oc2ccccc2c1NC(=O)C12CC3CC(CC(C3)C1)C2`, the survival was 96%. The value for `N#C/C(=C(/O)CN1C(=O)c2ccccc2C1=O)c1nc2ccccc2[nH]1` was 76%; that for `Cc1ccc(C)c(CN2C(=O)CSc3ccc(C(=O)NCCc4ccc(Cl)cc4)cc32)c1` was 49%; that for `Cc1ccccc1CN1C(=O)c2ccccc2Sc2ccc(C(=O)NCc3cccs3)cc21` was 93%.

With `COCCNC(=O)C(=O)NCC(c1cccnc1)N1CCN(c2ccccc2OC)CC1` (stereo unspecified), the survival was 64%. For the compound `COC(=O)Nc1c(-c2ccccc2)nc2ccc(C)cn12`, the survival is 74%. Next, `Cn1cnc(S(=O)(=O)N2CCC(C(=O)N3CCN(c4ccc(Cl)cc4)CC3)CC2)c1`: 37% (active). Consider `Cc1ccc(NC(=O)/C=C/c2ccccc2Cl)cc1Cl`, for which the survival is 67%. Next, `COc1cccc(CNC(=O)CSC2=Nc3ccccc3C3=NC(C)C(=O)N23)c1OC` (stereo unspecified): 124%; `CC1CCN(S(=O)(=O)c2ccc3c(ccn3CC(=O)NCc3ccccc3F)c2)CC1`: 54%; `CCOC(=O)N1CCN(Cc2nc3cc(NC(=O)c4ccccc4Cl)ccc3n2C(C)C)CC1`: 70%.

Take `O=C(CCCCn1c(=O)c2ccccc2n(Cc2ccccc2Cl)c1=O)NCc1ccc2c(c1)OCO2`: the survival was 78%. Next, `Cc1ccc(C(=O)n2nc(C)c(S(=O)(=O)N3CCCCCC3)c2C)cc1`: 91%; `COc1ccc(-c2cn3nc(N4CCCC(C(=O)Nc5cccc(Cl)c5C)C4)sc3n2)cc1` (stereo unspecified): 82%; `O=C(O)CCNC(=O)c1ccc(Br)o1`: 72%.

Take `Cc1ccc(NC(=O)C2=CC(c3cccs3)=NS(=O)(=O)N2C)cc1`: the survival was 83%. The value for `CC(C)c1ccc(NC(=O)C2CCN(S(=O)(=O)c3cccc4nsnc34)CC2)cc1` was 72%. The value for `COc1ccc(-c2noc(COc3cc(C)c(Br)c(C)c3)n2)cc1OC` was 60%; that for `COc1ccc(-c2noc(CSc3nc4ccc(C)cc4[nH]3)n2)cc1` was 39% (active). Next, `Cc1noc(C)c1S(=O)(=O)Nc1ccc(C(=O)Nc2ccc(C(C)C)cc2)cc1`: 52% (active); `Cc1ccc(C(Nc2ccccn2)c2ccc3cccnc3c2O)cc1` (stereo unspecified): 1% (active).

As for `O=C(NCCCN1CCCCC1)c1ccc2c(c1)sc1nc(-c3ccc(F)cc3)cn12`, the survival is 53% (active).

As for `Cc1cccc(NC(=O)CSc2nc(C)c(Cc3ccccc3)c(=O)[nH]2)c1`, the survival was 18% (active).

For the compound `COc1ccc(OC)c(N=c2oc3cc(O)ccc3cc2C(=O)Nc2ccccn2)c1`, the survival was 70%. The value for `CCOc1ccc(-c2cn3c(n2)sc2cc(C(=O)NCCC4=CCCCC4)ccc23)cc1` was 87%; that for `CCc1c(C)c2ccc(O)c(CN3CCN(c4ccccc4)CC3)c2oc1=O` was 56% (active); that for `Cc1ccc(Cn2c(CO)cnc2SCC(=O)Nc2ccc(C)c(Cl)c2)cc1` was -5% (active). Next, `CCOc1ccc(OCC)c(NC(=O)c2cc3ccccn3n2)c1`: 87%; `COc1ccc(Nc2c(-c3ccc(C)o3)nc3ccc(Cl)cn23)cc1`: 65%. The value for `CCc1ccc2oc(C(=O)N(Cc3ccc(N(C)C)cc3)Cc3ccco3)c(C)c2c1` was 71%; that for `CC(=O)c1ccc(N2CCN(C(=O)C3CCN(S(=O)(=O)c4cccc5nonc45)CC3)CC2)cc1` was 79%; that for `COc1cc(NC(=O)c2noc3c2CC(C)CC3)c(OC)cc1Cl` (stereo unspecified) was 69%. As for `CCc1cccc(C)c1NC(=O)CN1CCCN(Cc2ccccc2Cl)S1(=O)=O`, the survival was 55%. Regarding `O=C(COc1ccc([N+](=O)[O-])cc1)N1CCC(c2nc3ccccc3s2)CC1`, the survival was 82%. The value for `Cc1cccc(CCNCc2cc3cc4c(cc3[nH]c2=O)OCO4)c1` was 85%. Next, `COc1ccc(/C=C\c2onc(C)c2S(=O)(=O)N2CCC(C(=O)Nc3ccc(Cl)cc3)CC2)cc1`: 65%; `CCOc1cc(CN2CCN(S(=O)(=O)c3ccc(C)cc3)CC2)ccc1OC`: 171%; `Cc1ccc(C)c(Cn2c(=O)n(-c3ccc(F)cc3)c(=O)c3sc4ccccc4c32)c1`: 95%.

Turning to `Cc1ccc(NC(=O)c2ccc(-c3cccc(Cl)c3C)o2)cc1`, the survival is 1% (active). The value for `CNC(=O)C1CCC(Cn2c(=O)c3sccc3n(CC(=O)NCc3ccccc3)c2=O)CC1` (stereo unspecified) was 32% (active). The value for `COc1ccc(NC(=O)CSc2nc(-c3ccccc3)cc(-c3cc(OC)c(OC)c(OC)c3)c2C#N)c(OC)c1` was 54%. The value for `Cc1ccc(-n2ncc3c(N4CCCCCC4)ncnc32)cc1C` was 86%. Turning to `Cc1oc(-c2ccccc2F)nc1CS(=O)(=O)CC(=O)N1CCN(c2ccccc2)CC1`, the survival is 77%. The value for `CN(C)S(=O)(=O)c1ccc2c(c1)N(CC(=O)N1CCN(c3ccccc3F)CC1)CCS2` was 119%. Next, `COc1cccc(OCc2nc3ccccc3n2C)c1`: 57%; `Cc1nc2ccn(Cc3cccnc3)c(=O)c2cc1C(=O)N1CCN(c2ccccc2)CC1`: 105%. Next, `Clc1ccccc1N1CCN(c2ncnc3c2c(-c2ccccc2)cn3-c2ccccc2)CC1`: 80%. Turning to `CCn1c(-c2ccc(S(=O)(=O)N3CCOCC3)cc2)csc1=Nc1ccc(C)c(Cl)c1`, the survival is 73%. Next, `Cc1ccc(N2CCN(C(=O)NCc3noc4ccc(C)cc34)CC2)c(C)c1`: 54%; `O=C(NCC(c1cccnc1)N1CCc2ccccc2C1)C(=O)Nc1ccccc1` (stereo unspecified): 81%. For `O=C(CSc1nnc(-c2ccco2)o1)NC(c1ccccc1)c1ccccc1`, the survival was 61% (active). The value for `Cc1ccc(S(=O)(=O)c2cn(Cc3cccc(C)c3)c3cc4c(cc3c2=O)OCO4)cc1` was 101%; that for `Cc1nnc(N2CCC(C(=O)N3CCCCC3)CC2)c2nn(-c3ccc(Cl)cc3)c(C)c12` was 95%; that for `CCOC(=O)c1ccccc1NC(=O)n1ncc2cc(Cl)ccc21` was 85%. The value for `Cc1ccc(NC(=O)C2CCN(S(=O)(=O)c3c(C)noc3C)CC2)cc1` was 105%; that for `COc1ccc(N2CCN(S(=O)(=O)c3ccc4c(c3)C(C(C)C)C(=O)N4)CC2)cc1` (stereo unspecified) was 125%. The value for `Cc1cc(-c2ccc(C)c(S(=O)(=O)NCc3cccs3)c2)on1` was 72%. For `CC(C)(C)OC(=O)N1CCC(c2c(C(=O)NCc3cccs3)cnn2-c2ccc(F)cc2F)CC1`, the survival is 72%. `CCOc1ccc(NC(=O)N(Cc2cn(CC)c3ccccc23)C2CCCCCC2)cc1`: the survival is -12% (active). Regarding `Cc1nn(C(=O)c2cccc(Cl)c2)c(C)c1S(=O)(=O)N1CCOCC1`, the survival is 82%. Next, `CC(C)=CCC(C)(C)C1OCCN1C(=O)Nc1ccccc1` (stereo unspecified): 95%; `CCOC(=O)c1ccc(CN(Cc2ccc(C)cc2)S(=O)(=O)c2ccc(NC(C)=O)cc2)cc1`: 73%. Next, `COc1ccc(Cl)cc1NC(=O)c1sc2nc3n(c(=O)c2c1C)CCC3`: 76%. Consider `N#Cc1c(C(F)(F)F)cc(=O)n2c1[nH]c1ccccc12`, for which the survival was 37% (active). Next, `CCCN(C(=O)c1cc2c(=O)[nH]c3ccc(C)cc3c2s1)c1ccc(CC)cc1`: 64%; `COc1ccc(CCNC(=O)c2ccc3nc(Cc4ccccc4)oc3c2)cc1OC`: 99%; `CCOC(=O)c1ccc(NC2SC(=O)N(Cc3cccc(C(=O)O)c3)C2=O)cc1` (stereo unspecified): 60%. The value for `O=C(NCc1ccc(Cl)cc1)c1cc(S(=O)(=O)N2CCCCC2)c[nH]1` was 103%.

Regarding `N#Cc1ccc(-c2cccnc2)n(CC(=O)N2CCOCC2)c1=O`, the survival is 106%. Next, `CC1CCCN(S(=O)(=O)c2ccc3c(c2)CCN3C(=O)CCC(=O)O)C1` (stereo unspecified): 96%; `CCOc1ccc(CNC(=O)C2CCCN(c3nn4cc(-c5ccc(F)cc5)nc4s3)C2)cc1` (stereo unspecified): 67%.

In the case of `Cc1cc(F)ccc1S(=O)(=O)Nc1ccc(O)c(Sc2ncn[nH]2)c1`, the survival was 111%.
